Results reported in ChEMBL document CHEMBL4513216, “Probing the Open Global Health Chemical Diversity Library for Multistage-Active Starting Points for Next-Generation Antimalarials” (ACS Infect Dis, 2020).
Out of some 65,000 compounds screened, about 2,100 (3.2%) showed an effect of 50% or more. The median lay at about -52%. The sample holds strong results, similar compounds and a random draw of the others, so the mix is not that of the screen.

The compounds below were run on Plasmodium falciparum (assay: Screen against P. falciparum Asexual Blood Stage (ABS), at 5uM). Conditions: tested at 5 uM.
Type: functional, Dd2
Compound `CC(C)c1cc(C(=O)N2CCN(C)[C@@H]3CS(=O)(=O)C[C@@H]32)no1` has an INHIBITION of -14.6%.
`CCC[C@H]1CN(c2nc(CO)cs2)C[C@@H]1NC(=O)C1(COC)CC1` was tested, and the INHIBITION was 71.7%.
With `COc1ccc(N2CCCC3(C2)CN(c2nncs2)CCO3)cc1` (centres undefined) the INHIBITION was 88%.
`c1cnc(NCc2cncc3c2CCN(CC2CC2)C3)nc1` was tested, and the INHIBITION was -95%.
`O=C(Cc1csc(-c2ncccn2)n1)N1CCN2CCCCC2C1` (centres undefined) showed an INHIBITION of -23.4%.
Compound `Fc1ccc(CN2CCC3(CC2)CCN(Cc2nccs2)CC3)cc1` has an INHIBITION of 86.6%.
`C[C@@H]1CN2C[C@H](O)CC2CN1Cc1ccncc1` (some centres undefined) showed an INHIBITION of -64.4%.
With `CN(C)c1cc(C2CCCNC2)ccn1` (centres undefined) the INHIBITION was -11.8%.
`Cc1ccc([C@]2(O)CC[C@H]3CN(Cc4cccnc4)C[C@H]32)nc1` was tested, and the INHIBITION was -61.7%.
Work on `COc1ccc2c(c1)c(C(=O)Nc1cc(C)n(C)n1)cn2C(C)C` yielded an INHIBITION of 9.46%.
For `COc1ccc(CNC(Cc2ccsc2)c2ncccc2C)cc1OC` (centres undefined), the INHIBITION was 74.7%.
`CC(=O)c1cc(CC(=O)N2CCN(CCOc3ccccc3)CC2)cs1` was tested, and the INHIBITION was 7.62%.
For `CC(=O)c1cn(CC(=O)N2CCC3(CC2)OCCO3)c2ccccc12`, the INHIBITION was -61.4%.
Compound `CO[C@H]1CN(Cc2ccc(C)o2)[C@@H]2CCCO[C@H]12` has an INHIBITION of 11.8%.
`O=C(Cc1ccc(F)c(Br)c1)N1CCN(CCO)CC1` showed an INHIBITION of -1.34%.
`CN(C)[C@@H]1CCN(C(=O)Cc2cccs2)[C@H]1Cc1cnn(C)c1` gave an INHIBITION of -4.87%.
In the case of `COCCCNc1c(C#N)c2c(c3nncn13)CN(C)CC2`, the INHIBITION is reported as -104%.
`CN1CC[C@H](N(Cc2ccccc2)Cc2ccccc2)C[C@H](O)C1` was tested, and the INHIBITION was 72.1%.
Compound `COc1ccccc1C1(NCc2c(C)nc3c(C)cccn23)CCCC1` has an INHIBITION of 89.2%.
In the case of `O=S(=O)(Cc1ccccc1Cl)NCCCN1CCCC1`, the INHIBITION is reported as 79.2%.
Work on `COC(=O)C(CO)NC(=O)c1cn(Cc2ccccc2F)nn1` (centres undefined) yielded an INHIBITION of -19.2%.
In the case of `O[C@@]1(CNCCCNc2cccnc2)CCCN2CCCC[C@@H]21`, the INHIBITION is reported as -52.8%.
In the case of `Cc1cccc(CN2CCC23CCCNC3)n1` (centres undefined), the INHIBITION is reported as 12%.
Work on `COCC(=O)NC[C@H]1C[C@@H]2CCN1C[C@@H]2CN1CCc2ccccc21` yielded an INHIBITION of 27.2%.
`CCO[C@H]1CN(CC2CC2)[C@@H]2CCCO[C@H]12` showed an INHIBITION of -82.9%.
Work on `CC(C)C1CN(c2cccc(C#N)n2)CCCN1Cc1ccc(F)cc1` (centres undefined) yielded an INHIBITION of 91.3%.
Compound `CC(C)(C)n1cc(C2=CCN(CCNC(=O)c3ccccc3)CC2)cn1` has an INHIBITION of 19.4%.
For `O=C(Nc1cccnc1)[C@H]1CO[C@H]2CCNC[C@H]2C1`, the INHIBITION was -181%.
Compound `COCCN1C[C@@H]2[C@@H](OC)CCN(Cc3ccncc3)[C@@H]2C1` has an INHIBITION of 24.3%.
`CN1CCCC2(CCN(C(=O)c3ccncc3)C2)C1` (centres undefined) was tested, and the INHIBITION was -62%.
`O=C(C1CCOCC1)N1C[C@H]2CNC[C@H]2C1` showed an INHIBITION of 52.6%.
In the case of `c1cnc(N2CCCC3(COCCN(CC4CC4)C3)C2)nc1` (centres undefined), the INHIBITION is reported as 37.4%.
With `c1cncc(OC[C@@H]2CCC[C@@]23CN(Cc2nccs2)CCO3)c1` the INHIBITION was -85.2%.
Compound `O=C1CC2(CCN(Cc3ccccn3)C2)CN1c1cccnc1` (centres undefined) has an INHIBITION of -14.1%.
For `Cc1nc(C2(NCc3cccc(F)c3F)CCCCC2)no1`, the INHIBITION was -42.2%.
In the case of `CC1(c2ccccc2)CCCN(Cc2cncn2C2CCCC2)C1` (centres undefined), the INHIBITION is reported as 91%.
In the case of `CCOCCN1CCO[C@H]2[C@H](OCc3ccccn3)CC[C@@H]21`, the INHIBITION is reported as -65.4%.
`O=C(C1CCC1)N1CCC2(CC1)CNCCO2` gave an INHIBITION of -16.3%.
`O=C1N(c2ccsc2)CCC12CCCN(Cc1ccccn1)C2` (centres undefined) was tested, and the INHIBITION was -30.2%.
`O=C1[C@H]2CN(Cc3ccccn3)C[C@H]2CN1c1ccsc1` showed an INHIBITION of -16.2%.
`Cc1noc(C)c1CN1C[C@H](OCC2CC2)[C@H]2OCCC[C@H]21` showed an INHIBITION of -58%.
`CC(C)n1ccc2c(C(=O)NC3CN4CCC3CC4)cccc21` (centres undefined) showed an INHIBITION of -67.1%.
In the case of `Cc1cc(NCCc2c[nH]cn2)nc(-c2cccnc2)n1`, the INHIBITION is reported as -108.15%.
`CNCCc1nc2cc(Cl)ccc2[nH]1` was tested, and the INHIBITION was -71%.
Compound `Cc1nccc([C@@H]2C[C@@H]3CCN(Cc4c(C)noc4C)C[C@H]3O2)n1` has an INHIBITION of -6.6%.
Compound `CNC(=O)CN1CCOCC12CCN(Cc1ccncc1)CC2` has an INHIBITION of -20.5%.
With `COc1cccc(CNCc2ccc(F)c(Cl)c2)c1O` the INHIBITION was 80%.
`COC(=O)c1cc(OCC2CCC2)cc(C(=O)N[C@@H]2CNCC[C@H]2O)c1` gave an INHIBITION of 90.1%.
`COc1c(CNCCc2c[nH]c3cc(F)ccc23)c(C(C)C)nn1C` showed an INHIBITION of 59.7%.
`CCN(CC)C[C@H]1CN2CC[C@H]1C[C@@H]2CNC(=O)c1ccco1` showed an INHIBITION of -97.7%.
Work on `CCN(C)C[C@@H]1CN(Cc2cccc(Cl)c2)C[C@@H]1CO` yielded an INHIBITION of 83.6%.
With `CN1CCN(S(C)(=O)=O)Cc2cccnc21` the INHIBITION was -87.7%.
`CCCN1CCC[C@]2(CCC(=O)N2Cc2ccncc2)[C@H]1CC` showed an INHIBITION of -97.5%.
`Cc1nn(C)c(C)c1C(C(=O)O)N1CC=C(c2ccccc2)CC1` (centres undefined) showed an INHIBITION of -74.2%.
Work on `COc1cc(OC)cc(C2SCC(=O)Nc3ccsc32)c1` (centres undefined) yielded an INHIBITION of -38.5%.
In the case of `COc1cc(CNC(C)Cn2ccnc2)cc2c1OCO2` (centres undefined), the INHIBITION is reported as -46.3%.
For `O=C(C1CCCCC1)N1CCC2(CC1)OCCO2`, the INHIBITION was -149%.
For `O=S(=O)(C1CC1)N1CCC2(CCCN(Cc3ccccn3)C2)C1` (centres undefined), the INHIBITION was 12.2%.
`Cc1oncc1C(=O)N[C@@H]1CN(C2CCC2)C[C@@H]2CCCO[C@@H]21` showed an INHIBITION of -114%.
Work on `Cc1cc(CN2C[C@@H]3COC[C@]3(COCc3csc(C)n3)C2)no1` yielded an INHIBITION of -58.8%.
`O=C(C1CCC1)N1CCC2(CCNCC2)C1` gave an INHIBITION of -39.1%.
`c1ccc(CCN2CCCC2c2cccc(Nc3nccs3)n2)cc1` (centres undefined) showed an INHIBITION of 77%.
`NC1(c2nc(C(F)(F)F)cc(=O)[nH]2)CCCCC1` was tested, and the INHIBITION was 4.74%.
`COc1cc(CNC(C)Cn2cccn2)cc(OC)c1` (centres undefined) showed an INHIBITION of -72.2%.
Work on `Cc1cccc(OCC(=O)N2CCN(C3CCOC3=O)CC2)c1C` (centres undefined) yielded an INHIBITION of -13.7%.
For `CCN1CCN(C(=O)COc2ccc(CN(C)S(C)(=O)=O)cc2)CC1`, the INHIBITION was 3.25%.
Compound `CCC(CN1CCOCC1)n1cncc1-c1ccc2c(c1)CCN2CC` (centres undefined) has an INHIBITION of 94.5%.
`CC(=O)N1CCC2(CCN(CC(C)C)C2)C1` (centres undefined) gave an INHIBITION of -17.7%.
Compound `COc1ccccc1CNCc1nn(-c2ccccc2)c2c1CCC2` has an INHIBITION of 81.6%.
With `COCCn1c(C(=O)NCc2n[nH]c(C)n2)cc2ccccc21` the INHIBITION was -74.2%.
`CS(=O)(=O)N1CCC(Nc2ccnc3ccc(Cl)cc23)CC1` gave an INHIBITION of 88.6%.
Work on `CCN1CCC12CCN(C(=O)c1cc(C)on1)C2` (centres undefined) yielded an INHIBITION of -10.1%.
`O=C1C[C@H]2[C@H](CCN2Cc2ccccn2)N1CC1CC1` showed an INHIBITION of -90.1%.
Work on `Cc1cccc(CN2CCCC2c2cccc(Nc3nccs3)n2)c1` (centres undefined) yielded an INHIBITION of 88.1%.
In the case of `c1cnn(CC2CCN(c3nc(C4CC4)nc4c3CCNCC4)CC2)c1`, the INHIBITION is reported as 91%.
Compound `Cn1cc(CN2C[C@H](Oc3ncccc3F)[C@H]3OCCC[C@H]32)cn1` has an INHIBITION of -37%.
`Cc1n[nH]c2c1C(c1ccc(O)c(Cl)c1)SCC(=O)N2` (centres undefined) showed an INHIBITION of -65.6%.
For `c1cc(CN2C[C@@H]3OCCN(CCN4CCCC4)[C@@H]3C2)ccn1`, the INHIBITION was -104%.
In the case of `CC(C)CCNc1c(C#N)c2c(c3nncn13)CN(C)CC2`, the INHIBITION is reported as -35.1%.
With `CC[C@H]1CN2CC[C@H]1C[C@@H]2CNC(=O)c1ccco1` the INHIBITION was -29.4%.
`CN1CCC(c2cncc(Cl)n2)CC1` gave an INHIBITION of -28.5%.
With `Cn1cc(CN2CCCC(CCc3c(F)cccc3F)C2)cn1` (centres undefined) the INHIBITION was 79.3%.
In the case of `CCOCC(O)CN1CCN(C(=O)Cc2cccc(C)c2)CC1` (centres undefined), the INHIBITION is reported as 59.6%.
In the case of `CC(C)=CCN1CCN(C(=O)COc2ccccc2)[C@H]2CS(=O)(=O)C[C@H]21`, the INHIBITION is reported as -73.8%.
For `O=C1CCSCC(C(=O)N2CCC3(CC2)OCCO3)N1` (centres undefined), the INHIBITION was -78%.
`c1cc2c(cc1CN1CC[C@H]3CO[C@H](CN4CCCC4)[C@H]3C1)OCO2` was tested, and the INHIBITION was 78.6%.
For `COCC(=O)NC(C)Cc1cccc(Cl)c1` (centres undefined), the INHIBITION was -14.8%.
For `CO[C@H]1CN(C(C)C)C[C@@H]1NC(=O)c1cc(-c2ccccc2O)n[nH]1`, the INHIBITION was 90%.
For `CCc1c(C)[nH]c(C2(N)CCCC2)nc1=O`, the INHIBITION was -43.5%.
`O=C(CCN1CCCC(CO)(CC2CC2)C1)NCc1cccc(Cl)c1` (centres undefined) was tested, and the INHIBITION was 80%.
For `O=C(N[C@@H]1CN(Cc2ccccn2)[C@@H]2COC[C@@H]21)C1CCC1`, the INHIBITION was -89.5%.
Compound `Cc1noc([C@]23COC[C@H]2CN(C(C)C)C3)n1` has an INHIBITION of -38.3%.
Compound `O=C1[C@@H]2CCN(C3CCC3)C[C@@H]2OCCN1Cc1ccncc1` has an INHIBITION of -35.3%.
Work on `O=C1N(Cc2cccc(F)c2F)CCCC1(O)CNCC1CCCCC1` (centres undefined) yielded an INHIBITION of 74.4%.
For `Cn1cc(C(=O)N2CC[C@@H]3[C@@H]2CCN3Cc2ccncc2)cn1`, the INHIBITION was -137%.
Work on `CCN(CC)CCN1CCO[C@H]2[C@@H](OCc3ccccn3)CC[C@@H]21` yielded an INHIBITION of -115%.
`Cc1ncccc1OCC(=O)N1CCN[C@H]2CS(=O)(=O)C[C@H]21` showed an INHIBITION of -151%.
With `CCNC(=O)NC(=O)CNC1(c2noc(C)n2)CCCCC1` the INHIBITION was -46.9%.
Compound `Cc1ccc(CN2CCC3(CC2)C(=O)Nc2ccccc23)s1` has an INHIBITION of 46.9%.
Compound `O=C(NCC1CC1)[C@H]1C[C@@H]2[C@@H](C1)OCCN2Cc1cccnc1` has an INHIBITION of -29.4%.
`CCCC(=O)N1CCC2(CC1)OCCO2` gave an INHIBITION of -40.8%.
`COC(=O)C(C)(C)NC(=O)c1cnc(Cc2ccc(F)cc2)s1` showed an INHIBITION of 75.4%.
`Cc1cccc2cc(CN3CCCN4CCC[C@H]4C3)c(=O)[nH]c12` showed an INHIBITION of -45.3%.
`Cc1cc(N2CCOC(c3ccccn3)C2)nc(N)n1` (centres undefined) was tested, and the INHIBITION was 75.1%.
